Out of some 39,000 compounds screened, about 3,300 (8.5%) were called active. Many of the other results were omitted from the sample, so actives are more common in it than they were.
test system: HepG2; assay: cytotoxicity call (relative viability < 0.9); conditions: 10 µM

| SMILES | cytotoxicity call |
| --- | --- |
| COc1ccc(NC(=O)Nc2ccc3c(c2)C(=O)N([C@@H](C)CO)C[C@H](C)[C@H](CN(C)S(=O)(=O)c2ccc(OC)cc2)OCCCC[C@@H](C)O3)cc1 | inactive |
| CC(=O)Oc1ccc(-c2cc(=O)c3c(OC(C)=O)cc(OC(C)=O)cc3o2)cc1 | inactive |
| C[C@@H]1CCCCO[C@H](CN(C)Cc2ccc(C(=O)O)cc2)[C@H](C)CN([C@@H](C)CO)C(=O)c2cc(NC(=O)Nc3ccc(F)cc3)ccc2O1 | inactive |
| C[C@@H]1CCCCO[C@H](CN(C)S(=O)(=O)c2ccccc2)[C@@H](C)CN([C@@H](C)CO)C(=O)c2cc(NC(=O)Nc3ccc(F)cc3)ccc2O1 | inactive |
| C[C@H]1CN([C@@H](C)CO)C(=O)c2cc(NC(=O)c3ccncc3)ccc2O[C@H]1CN(C)Cc1ccc(-c2ccccc2)cc1 | inactive |
| C[C@H](CO)N1C[C@H](C)[C@H](CN(C)Cc2ccccc2)OCc2ccccc2-c2c(n(C)c3ccccc23)C1=O | inactive |
| COc1ccc(S(=O)(=O)Nc2ccc3c(c2)C(=O)N([C@H](C)CO)C[C@@H](C)[C@H](CN(C)S(=O)(=O)c2ccc(Cl)cc2)OCCCC[C@H](C)O3)cc1 | inactive |
| CCOC(=O)C1=C(C)NC(c2ccccc2)=C(C(=O)OCc2ccc([N+](=O)[O-])cc2)[C@@H]1C#Cc1ccccc1 | inactive |
| O=C(N[C@@H]1C=C[C@H](CC(=O)N2CCOCC2)O[C@@H]1CO)c1ccc2c(c1)OCO2 | inactive |
| C[C@H]1CCCCO[C@@H](CN(C)C(=O)Nc2ccc(C(F)(F)F)cc2)[C@@H](C)CN([C@@H](C)CO)C(=O)c2cc(NS(=O)(=O)c3cn(C)cn3)ccc2O1 | inactive |
| Nn1c([C@@H](O)c2ccccc2)n[nH]c1=S | inactive |
| C[C@H](CO)N1C[C@H](C)[C@@H](CN(C)CC2CC2)OCCCC[C@H](C)Oc2ccc(NC(=O)Nc3ccc(F)cc3)cc2C1=O | inactive |
| Nc1cccc(O)c1 | inactive |
| C[C@@H]1CN([C@H](C)CO)S(=O)(=O)c2ccc(Br)cc2O[C@H]1CN(C)Cc1cccc(C(=O)O)c1 | inactive |
| Cc1ccc(NC(=O)c2cc(=O)[nH]c(=O)[nH]2)cc1 | inactive |
| C[C@H]1CN([C@@H](C)CO)C(=O)c2cc(NC(=O)Nc3cccc4ccccc34)ccc2O[C@H]1CN(C)Cc1ccc(-c2ccccc2)cc1 | inactive |
| Cc1ccc(-c2ccc3c(c2)O[C@H](CN(C)C(=O)Nc2ccc(C(F)(F)F)cc2)[C@H](C)CN([C@@H](C)CO)S3(=O)=O)cc1 | inactive |
| CNC(=O)[C@H]1C[C@H]2CCN(S(=O)(=O)N(C)C)C[C@H]2O1 | inactive |
| C[C@@H]1CN([C@@H](C)CO)C(=O)c2cc(NC(=O)Nc3ccc(F)cc3)ccc2O[C@H]1CN(C)Cc1ccc(C(F)(F)F)cc1 | active |
| COc1ccc(CNC(=O)C[C@H]2CC[C@H]3[C@@H](COc4ccc(NC(=O)C5CC5)cc4C(=O)N3C)O2)cc1 | inactive |
| C[C@@H]1CCCCO[C@@H](CN(C)Cc2ccc(Cl)c(Cl)c2)[C@H](C)CN([C@@H](C)CO)C(=O)c2cc(NS(C)(=O)=O)ccc2O1 | inactive |

| SMILES | cytotoxicity call |
| --- | --- |
| COc1cc2c(cc1OC)-c1onc(-c3ccc(OCCO[Si](C(C)C)(C(C)C)C(C)C)cc3)c1CCCN(C[C@@H](C)O)CC2 | inactive |
| COC(=O)[C@H](Cc1ccccc1)N1CC2=CC(=O)[C@H](C3CC3)[C@H]2[C@@H]1[C@@H](O)CCn1cc(-c2cccc(/C=C/C(=O)NO)c2)nn1 | inactive |
| COc1ccc(S(=O)(=O)Nc2ccc3c(c2)C(=O)N([C@@H](C)CO)C[C@@H](C)[C@@H](CN(C)C(=O)Nc2cccc4ccccc24)OCCCC[C@@H](C)O3)cc1 | inactive |
| C[C@H]1CN([C@@H](C)CO)C(=O)c2cc(C#Cc3ccccc3F)cnc2O[C@@H]1CN(C)C(=O)Cc1cccnc1 | inactive |
| CC(C)(C)NC(=O)N1CCC(CN)CC1 | inactive |
| O=C(Nc1ccccc1)c1ccccc1O | active |
| CCCNC(=O)Nc1ccc2c(c1)OC[C@@H](C)N(C(=O)C1CCOCC1)C[C@H](C)[C@@H](OC)CN(C)C2=O | inactive |
| C[C@@H]1CN([C@@H](C)CO)C(=O)c2cccc(NC(=O)Nc3ccc(F)cc3)c2O[C@H]1CN(C)Cc1ccc(C(=O)Nc2ccccc2N)cc1 | inactive |
| C[C@H](CO)N1C[C@H](C)[C@H](CN(C)C(=O)Nc2ccc(F)cc2)Oc2ccc(NS(C)(=O)=O)cc2CC1=O | inactive |
| C[C@H]1CCCCO[C@@H](CN(C)C(=O)Nc2ccc3c(c2)OCO3)[C@@H](C)CN([C@@H](C)CO)C(=O)c2cc(NC(=O)Nc3ccc(C(F)(F)F)cc3)ccc2O1 | inactive |
| COc1ccc2c3c([nH]c2c1)[C@@H](CO)N(CC1CCCCC1)C[C@]13CCN(CC1)C(=O)Nc1cccc(c1)F | inactive |
| C[C@@H]1CCCCO[C@H](CN(C)C(=O)Nc2ccccc2)[C@@H](C)CN([C@@H](C)CO)C(=O)c2cc(NS(=O)(=O)c3cccs3)ccc2O1 | active |
| COc1ccc(CN2C[C@@H](C)[C@H](OC)CN(C)C(=O)c3cc(NC(=O)c4nc5ccccc5s4)ccc3OC[C@@H]2C)cc1 | active |
| Cc1noc(C)c1NC(=O)N(C)C[C@H]1OCCCC[C@H](C)Oc2ccc(NC(=O)C3CCCCC3)cc2C(=O)N([C@@H](C)CO)C[C@@H]1C | inactive |
| C[C@@H]1CN([C@@H](C)CO)C(=O)c2cc(NS(C)(=O)=O)ccc2O[C@@H]1CN(C)C(=O)Nc1ccc(C(F)(F)F)cc1 | active |
| C[C@@H]1CCCCO[C@@H](CN(C)C(=O)NC2CCCCC2)[C@@H](C)CN([C@@H](C)CO)C(=O)c2cc(NS(=O)(=O)c3cccs3)ccc2O1 | inactive |
| C[C@@H]1CN([C@@H](C)CO)C(=O)c2cc(NS(=O)(=O)c3cn(C)cn3)ccc2O[C@H]1CN(C)S(C)(=O)=O | active |
| COc1ccc(S(=O)(=O)N(C)C[C@H]2OCCCC[C@@H](C)Oc3ccc(NC(=O)Nc4ccc(C(F)(F)F)cc4)cc3C(=O)N([C@@H](C)CO)C[C@H]2C)cc1 | active |
| C[C@H](CO)N1C[C@H](C)[C@@H](CN(C)C(=O)Cc2ccccc2)OCCCC[C@H](C)Oc2ccc(NC(=O)Nc3ccc(F)cc3)cc2C1=O | inactive |
| C[C@H](CO)N1C[C@H](C)[C@H](CN(C)S(=O)(=O)c2cn(C)cn2)Oc2ccc(NC(=O)Cc3cn(C)c4ccccc34)cc2CC1=O | inactive |
| C[C@@H]1CN([C@H](C)CO)C(=O)c2c(c3ccccc3n2C)-c2ccccc2CO[C@H]1CN(C)Cc1ccc(Oc2ccccc2)cc1 | inactive |

| SMILES | cytotoxicity call |
| --- | --- |
| C[C@@H]1CCCCO[C@@H](CN(C)Cc2ccc3c(c2)OCO3)[C@H](C)CN([C@H](C)CO)C(=O)c2cc(NC(=O)Nc3ccc4c(c3)OCO4)ccc2O1 | active |
| Cc1ccc(S(=O)(=O)Nc2ccc3c(c2)CC(=O)N([C@H](C)CO)C[C@H](C)[C@H](CN(C)C(=O)Nc2ccc(C(F)(F)F)cc2)O3)cc1 | inactive |
| COc1ccc(CN(C)C[C@@H]2OCCCC[C@@H](C)Oc3ccc(NC(=O)Nc4ccc(OC)cc4)cc3C(=O)N([C@@H](C)CO)C[C@@H]2C)cc1 | active |
| C[C@@H]1CN([C@H](C)CO)C(=O)c2cc(NC(=O)Nc3ccc4c(c3)OCO4)ccc2O[C@@H](C)CCCCO[C@@H]1CN(C)Cc1ccccc1 | inactive |
| C[C@@H]1CCCCO[C@@H](CN(C)Cc2ccc(C(F)(F)F)cc2)[C@@H](C)CN([C@H](C)CO)C(=O)c2cc(NS(=O)(=O)c3ccc(F)cc3)ccc2O1 | active |
| Cc1ccc(S(=O)(=O)Nc2ccc3c(c2)C(=O)N([C@H](C)CO)C[C@@H](C)[C@@H](CN(C)S(=O)(=O)c2ccccc2)O3)cc1 | inactive |
| COc1ccc(CN(C)C[C@H]2Oc3ccc(NC(=O)Nc4ccc(C(F)(F)F)cc4)cc3C(=O)N([C@H](C)CO)C[C@H]2C)cc1 | active |
| C[C@@H]1CN([C@@H](C)CO)S(=O)(=O)c2ccc(C#CCN(C)C)cc2O[C@@H]1CN(C)Cc1ccc(F)cc1 | inactive |
| C[C@@H]1CCCCO[C@@H](CN(C)Cc2ccc3c(c2)OCO3)[C@@H](C)CN([C@@H](C)CO)C(=O)c2cc(NC(=O)Nc3ccc(F)cc3)ccc2O1 | inactive |
| C[C@@H]1CCCCO[C@@H](CN(C)CC2CCCCC2)[C@@H](C)CN([C@H](C)CO)C(=O)c2cc(NS(=O)(=O)c3ccc(Cl)cc3)ccc2O1 | inactive |
| Cc1ccc(S(=O)(=O)N(C)C[C@H]2Oc3ccc(NC(=O)CCN4CCOCC4)cc3C(=O)N([C@@H](C)CO)C[C@@H]2C)cc1 | active |
| CNC(=O)C[C@H]1CC[C@H]2[C@@H](COC[C@@H](O)CN2C(=O)c2ccc3c(c2)OCO3)O1 | inactive |
| C[C@@H]1CCCCO[C@@H](CN(C)Cc2ccc(Cl)c(Cl)c2)[C@@H](C)CN([C@H](C)CO)C(=O)c2cc(NC(=O)C3CCCCC3)ccc2O1 | active |
| Cc1ccc(S(=O)(=O)Nc2ccc3c(c2)C(=O)N([C@@H](C)CO)C[C@H](C)[C@H](CN(C)Cc2ccc(-c4ccccc4)cc2)O3)cc1 | inactive |
| Cc1noc(C)c1S(=O)(=O)Nc1ccc2c(c1)C(=O)N([C@@H](C)CO)C[C@H](C)[C@H](CN(C)Cc1ccc3c(c1)OCO3)O2 | inactive |
| Cc1cccc(N2C[C@@H](CN)OC2=O)c1 | inactive |
| Cn1c(=O)c2c(ncn2CC(=O)N2CCN(c3ccccc3)CC2)n(C)c1=O | inactive |
| COc1ccccc1NC(=O)N(C)C[C@H]1Oc2ncc(C#CCN(C)C)cc2C(=O)N([C@H](C)CO)C[C@H]1C | inactive |
| C[C@@H]1CCCCO[C@@H](CN(C)Cc2ccc(C(=O)O)cc2)[C@@H](C)CN([C@@H](C)CO)C(=O)c2cc(NS(=O)(=O)c3ccc(F)cc3)ccc2O1 | inactive |
| O=C(C[C@H]1CC[C@@H]2[C@H](COC[C@@H](O)CN2C(=O)Nc2ccc(F)cc2)O1)NCCCN1CCOCC1 | inactive |
